According to PubChem BioAssay:
Some of the results follow. The source made the active and inactive calls.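 The calls were made as follows, unless noted: active = substances whose mean melting-temperature shift, as a percentage of the reference inhibitor's shift, reaches about 5.3% (limit read from the data); inactive = the rest.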

Experiments:
[1] = inhibition of Brca1/Bard1 split-luciferase complementation, confirmation, counter-screen for Mdm2/MdmX interaction inhibitor project, luminescence, single concentration (AID 504668; call rule not given here); settings: Brca1/Bard1 bimolecular luciferase complementation counterscreen, at 8 µM, stronger effect = higher value
[2] = target: Tumor necrosis factor receptor superfamily member 10B (Homo sapiens) (UniProt O14763); test: caspase-8 TRAIL sensitization, hit retest, confirmation, cell-based, NB7+caspase-8, with/without TRAIL, luminescence panel (AID 651596; in the data active = activity above about 50%); settings: NB7 neuroblastoma + caspase-8, TRAIL sensitization, luminescence viability, with TRAIL, mean of runs, at 10 µM, stronger effect = higher value
[3] = as above; settings: NB7 neuroblastoma + caspase-8, without TRAIL, luminescence viability, without TRAIL, mean of runs, at 10 µM
[4] = target: Carboxy-terminal domain RNA polymerase II polypeptide A small phosphatase 1 (Homo sapiens) (UniProt Q9GZU7); test: Scp-1 binding by thermal shift, confirmation, orthogonal assay for Scp-1 inhibitor project, biophysical, differential scanning fluorimetry (AID 540329); settings: Recombinant SCP1, Sypro Orange thermal shift Tm; at 40 µM; stronger effect = higher value;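 also: 0% = Tm of DMSO wells and 100% = Tm with sodium orthovanadate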
[5] = target: Tumor necrosis factor receptor superfamily member 10B (Homo sapiens) (UniProt O14763); test: TRAIL sensitizers in caspase-8 expressing neuroblastoma cells, dose response, NB7 cells plus caspase-8, luminescence, panel (AID 652002); settings: NB7 neuroblastoma +caspase-8, TRAIL sensitization, luminescence viability, NB7+Caspase-8, with TRAIL, run 1; at 12.5 µM (top of the series)
[6] = target: Tumor necrosis factor receptor superfamily member 10B (Homo sapiens) (UniProt O14763); test: as above; settings: NB7 neuroblastoma +caspase-8, TRAIL sensitization, luminescence viability, NB7+Caspase-8, with TRAIL, run 2; at 12.5 µM (top of the series)
[7] = as above; settings: NB7 neuroblastoma +caspase-8, no TRAIL, compound-alone cytotoxicity counter-screen, luminescence viability, NB7+Caspase-8, run 1; at 12.5 µM (top of the series) unless noted
[8] = as above; settings: NB7 neuroblastoma +caspase-8, no TRAIL, compound-alone cytotoxicity counter-screen, luminescence viability, NB7+Caspase-8, run 2; at 12.5 µM (top of the series) unless noted

Sequence of Tumor necrosis factor receptor superfamily member 10B (Homo sapiens) (O14763 whole entry, looked up): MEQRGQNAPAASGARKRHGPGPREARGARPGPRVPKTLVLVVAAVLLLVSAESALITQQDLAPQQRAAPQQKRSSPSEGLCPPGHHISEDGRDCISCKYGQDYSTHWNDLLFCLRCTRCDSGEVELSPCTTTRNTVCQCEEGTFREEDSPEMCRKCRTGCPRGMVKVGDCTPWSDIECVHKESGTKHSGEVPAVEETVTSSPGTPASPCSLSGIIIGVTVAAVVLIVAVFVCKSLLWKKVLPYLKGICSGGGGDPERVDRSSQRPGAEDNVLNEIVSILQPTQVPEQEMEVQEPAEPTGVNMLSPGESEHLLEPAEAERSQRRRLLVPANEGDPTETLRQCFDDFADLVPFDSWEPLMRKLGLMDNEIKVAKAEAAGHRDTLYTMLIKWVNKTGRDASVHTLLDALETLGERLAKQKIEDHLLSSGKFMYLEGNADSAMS
Sequence of Carboxy-terminal domain RNA polymerase II polypeptide A small phosphatase 1 (Homo sapiens) (Q9GZU7 76-261 limits assumed): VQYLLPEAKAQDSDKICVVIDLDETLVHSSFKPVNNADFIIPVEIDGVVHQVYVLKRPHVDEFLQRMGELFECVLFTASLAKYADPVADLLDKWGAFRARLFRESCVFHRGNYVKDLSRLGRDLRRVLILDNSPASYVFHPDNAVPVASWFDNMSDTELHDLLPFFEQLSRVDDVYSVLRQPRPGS

O=C(/C=C/c1ccccc1)NC(NC(=S)Nc1ccc(Cl)cc1)C(Cl)(Cl)Cl (stereo not given)
inhibition [1]: 23.7% (active)
activity [2]: 37.1%
activity [3]: 30.2%

CS(=O)(=O)C1=NN2C(=N)/C(=C\c3ccc(OCCOc4ccccc4)cc3)C(=O)N=C2S1
thermal shift relative to vanadate control [4]: 280% (active)

Cc1ccc(NC(=O)CSc2nc3ccc(Nc4nc(N5CCOCC5)nc(N5CCOCC5)n4)cc3s2)cc1
inhibition [1]: 26.2% (active)
activity [2]: 58.1%
activity [3]: 40.5%
activity, % sensitization [5]: -7.95%
activity, % sensitization [6]: -11.3%
activity, % sensitization [7]: -21% [at 6.25 µM]
activity, % sensitization [8]: -31.8%

COc1cccc2cc(-c3cc(=O)oc4cc(C)c(O)cc34)oc12
thermal shift relative to vanadate control [4]: -12.5% (inactive)

COc1ccc(Cc2nnc(NC(=O)Cc3cccs3)s2)cc1
thermal shift relative to vanadate control [4]: 9.39% (active)

O=C(COC(=O)c1ccccc1O)NCc1ccco1
thermal shift relative to vanadate control [4]: -13.8% (inactive)

Cc1ccccc1NC(=O)CN1C(=O)N/C(=C\c2cccn2-c2cccc(C(=O)O)c2)C1=O
thermal shift relative to vanadate control [4]: 7.04% (active)

O=C(COC(=O)c1cnc(Cl)c(Cl)c1)NCc1ccco1
thermal shift relative to vanadate control [4]: -1.58% (inactive)

O=S(=O)(Nc1ccccc1Cl)c1cccc2nsnc12
thermal shift relative to vanadate control [4]: -16.9% (inactive)

O=C(COc1ccc(-n2cnnn2)cc1)Nc1ccccc1Cl
thermal shift relative to vanadate control [4]: -5.03% (inactive)

Cc1oc2c(C)c3oc(=O)c(CC(=O)N[C@@H](CC(C)C)C(=O)N[C@@H](Cc4ccccc4)C(=O)O)c(C)c3cc2c1C
thermal shift relative to vanadate control [4]: -12.3% (inactive)

Cc1cc(/C=C2\SC(=O)N(C)C2=O)c(C)n1-c1cccc(C(=O)O)c1
thermal shift relative to vanadate control [4]: 1.65% (inactive)

O=C1NN(c2ccccc2)C(=O)/C1=C/c1ccc(-c2cccc(C(=O)O)c2)o1
thermal shift relative to vanadate control [4]: 14.3% (active)

CCCCCc1cc(=O)oc2c(C(CCN(CC)CC)c3cc(OC)c(OC)c(OC)c3)c(OC)cc(OC)c12 (stereo not given)
inhibition [1]: 32% (active)
activity [2]: 52.9%
activity [3]: 54.7%
activity, % sensitization [5]: -8.61%
activity, % sensitization [6]: 49.1%
activity, % sensitization [7]: -1%
activity, % sensitization [8]: 3.69%

Cc1ccc(/C=C/C(=O)Nc2ccc([N+](=O)[O-])c(NC(=O)/C=C/c3ccc(C)o3)c2)o1
thermal shift relative to vanadate control [4]: 11% (active)

COC(=O)c1sc(NC(=O)c2cc(-c3ccccc3)nc3ccccc23)c(C#N)c1C
inhibition [1]: 35.4% (active)
activity [2]: 52.7%
activity [3]: 39.1%

CCOc1ccccc1/C=c1\sc2nc(-c3ccco3)nn2c1=O
thermal shift relative to vanadate control [4]: 4.79% (inactive)

COc1ccc(NC(=O)c2nc(S(=O)(=O)Cc3cccc(C)c3)ncc2Cl)c(OC)c1
inhibition [1]: 23.1% (active)
activity [2]: 30%
activity [3]: 66.4%

O=C(Nc1cccc(F)c1)c1cc(-c2ccco2)nc2ccccc12
thermal shift relative to vanadate control [4]: -0.45% (inactive)

Cn1c(=O)c(C(=O)Nc2ccccn2)c(O)c2ccccc21
inhibition [1]: 28.9% (active)
activity [2]: 60.7%
activity [3]: 58.8%

Cc1c(Cl)cnc(NC(=O)COC(=O)c2ccc(S(=O)(=O)NCc3ccco3)cc2)c1Cl
thermal shift relative to vanadate control [4]: 10.3% (active)

Cc1ccn2c(=O)nc(SCC(=O)NCc3ccc4c(c3)OCO4)nc2c1
thermal shift relative to vanadate control [4]: -9.63% (inactive)

CCCCCCc1cc2cc(S(=O)(=O)c3ccc(F)c(Cl)c3)c(=O)oc2cc1O
inhibition [1]: 27.6% (active)
activity [2]: 55.4%
activity [3]: 40%
activity, % sensitization [5]: -8.78%
activity, % sensitization [6]: -2.26%
activity, % sensitization [7]: -6.43%
activity, % sensitization [8]: -24.8%

Cc1ccc(Cc2nnc(SCC(=O)Nc3ccc(C)cc3C)[nH]c2=O)cc1
thermal shift relative to vanadate control [4]: 4.55% (inactive)

N#Cc1ccccc1CN1C(=O)S/C(=C/c2cccn2-c2cccc(C(=O)O)c2)C1=O
thermal shift relative to vanadate control [4]: 1.96% (inactive)

CC1CCN(c2ccc(S(=O)(=O)Nc3cc(C(=O)O)cc(C(=O)O)c3)cc2[N+](=O)[O-])CC1
thermal shift relative to vanadate control [4]: 15% (active)

COCCCn1c(Cc2csc(Nc3cccc(Cl)c3)n2)nnc1SCC(=O)OC1CCCCC1
thermal shift relative to vanadate control [4]: -0.65% (inactive)

COc1ccc(OCC(=O)NNC(=O)c2ccc(-c3ccccc3)cc2)cc1
thermal shift relative to vanadate control [4]: 2.47% (inactive)

O=C(CCS(=O)(=O)c1ccc(Br)cc1)NCCc1ccc(Cl)cc1
thermal shift relative to vanadate control [4]: 1.56% (inactive)

CNS(=O)(=O)c1cccc(C(=O)OCC(=O)N2c3ccccc3NC(=O)C2(C)C)c1
thermal shift relative to vanadate control [4]: 0.5% (inactive)

N#Cc1c(-c2cccs2)nc(SCC(=O)c2ccc(Br)cc2)[nH]c1=O
thermal shift relative to vanadate control [4]: -2.02% (inactive)

O=C(CCNC(=O)c1ccccc1)NN=Cc1ccc(Br)o1
thermal shift relative to vanadate control [4]: -12.5% (inactive)

Cc1ccc(C(=O)NNC(=O)c2cc3cc4ccccc4nc3s2)cc1
thermal shift relative to vanadate control [4]: -10.9% (inactive)

O=C(c1ccc(CS(=O)(=O)c2ccccc2)o1)N1CCN(c2ccccc2)CC1
thermal shift relative to vanadate control [4]: -3.55% (inactive)

Cc1nnc(SCC(=O)Nc2ccc(S(=O)(=O)Nc3ccc(Cl)nn3)cc2)s1
thermal shift relative to vanadate control [4]: 3.43% (inactive)

CCCCCc1ccc(OCCCC[n+]2ccccc2)c(CCCCC)c1
inhibition [1]: 24.6% (active)
activity [2]: 24.6%
activity [3]: 56.7%

Cc1cc(NC(=O)c2cncc(Br)c2)ccc1NC(=O)c1cc2ccccc2o1
inhibition [1]: 28.6% (active)
activity [2]: 58.9%
activity [3]: 13.3%
activity, % sensitization [5]: 7.53%
activity, % sensitization [6]: 53.9%
activity, % sensitization [7]: 12.3%
activity, % sensitization [8]: 28.1%

CCc1ccc(NC(=O)CS(=O)CC(=O)NCCCc2ccccc2)cc1 (stereo not given)
thermal shift relative to vanadate control [4]: -12.5% (inactive)

CCOC(=O)c1sc(NC(=O)c2cc(-c3ccccc3C)nc3ccccc23)c(C#N)c1C
inhibition [1]: 32.4% (active)
activity [2]: 54.4%
activity [3]: 40.4%
activity, % sensitization [5]: 16.7%
activity, % sensitization [6]: -4.14%
activity, % sensitization [7]: 4.11%
activity, % sensitization [8]: -11.3%

O=C(c1cc2c(s1)CCC2)N1CCN(c2ccccc2)CC1
thermal shift relative to vanadate control [4]: -14.1% (inactive)
